Results with a measured potency or affinity are listed apart. Calls of active or inactive are those of the source. How the calls were made is not given here.

This passage reports outcome results from PubChem BioAssay AID2279 (Southern Research Specialized Biocontainment Screening …, 2010).

This test in a line: CCR5-tropic HIV-1 fusion blockers – cell-based, CCR5-tropic Env, dose response (AID 2279). The settings on record: CCR5-tropic HIV-1 Env, reporter read-out; series mostly up to 50 µM.
Take `O=C(O)c1[nH]c2ccccc2c1C(c1c(F)cccc1Cl)c1c(C(=O)O)[nH]c2ccccc12`: the result was inactive.
The entry for `CCOc1cc(/C=N/N=C2/NC(=O)C(CC(=O)O)S2)ccc1OCc1ccc(Cl)cc1Cl` (centres undefined) is “inactive”.
For `COc1cccc(NS(=O)(=O)c2ccc3c(c2)C2C=CCC2C(c2ccc(C(=O)O)cc2)N3)c1` (centres undefined), the outcome was inactive.
For the molecule `COc1cc(C(c2c(C(=O)O)[nH]c3ccccc23)c2c(C(=O)O)[nH]c3ccccc23)ccc1OCc1ccccc1`, the outcome was inactive.
The entry for `CCS(=O)(=O)C1=NN2C(=N)/C(=C\c3ccc(OS(=O)(=O)c4ccccc4)c(OC)c3)C(=O)N=C2S1` is “inactive”; for `O=C(O)c1[nH]c2ccccc2c1C(c1cc(Cl)cc([N+](=O)[O-])c1O)c1c(C(=O)O)[nH]c2ccccc12` it is “inactive”.
`CCN1C(=O)/C(=C\c2ccc(-c3ccc([N+](=O)[O-])cc3OC)o2)SC1=Nc1cccc(C(=O)O)c1`: the outcome was inactive.
As for `Cc1cccc(C)c1-n1cccc1/C=C1\SC(=S)N(c2cccc(C(=O)O)c2)C1=O`, the outcome was inactive.
For `CCCCCc1c2c(cc(O)c1C(=O)O)OC(=O)c1c(cc(OC)cc1C(=O)CCCC)O2`, the result was inactive.
Regarding `O=C(Nc1cccc(C(F)(F)F)c1)c1cccc(NS(=O)(=O)c2ccc(O)c(C(=O)O)c2)c1`, the result was inactive.
In the case of `O=C(O)c1ccc(NS(=O)(=O)c2ccc3c(c2)C2C=CCC2C(c2ccccc2F)N3)cc1` (centres undefined), the outcome was inactive.
Turning to `Cc1ccc(F)c(NC(=O)/C(C#N)=C(\O)c2ccc(C(C)(C)C)cc2)c1`, the outcome was inactive.
The entry for `COc1cc(/C=C2\C(=N)N3N=C(S(C)(=O)=O)SC3=NC2=O)ccc1OC(=O)c1ccco1` is “inactive”; for `CCOC(=O)c1sc2nc3c(SCCC(=O)O)cc(C(=O)c4cc(OC)ccc4O)cn3c(=O)c2c1C` it is “inactive”; for `CCOC(=O)C1=C(C)N=c2s/c(=C/c3ccc(OCC(=O)O)cc3)c(=O)n2C1c1ccc(SC)cc1` (centres undefined) it is “inactive”.
With `CCOC(=O)C1=C(C)N=c2s/c(=C\c3ccc(OCC(=O)O)c(OC)c3)c(=O)n2C1c1ccc(OC)cc1` (centres undefined), the outcome was inactive.
The entry for `CN1C(=O)/C(=C/c2ccc(C(=O)Nc3ccc(O)cc3C(=O)O)cc2)SC1=S` is “inactive”; for `COc1cc(/C=C2/C(=N)N3C(=NC2=O)SN=C3S(C)(=O)=O)ccc1OS(=O)(=O)c1ccccc1` it is “inactive”.
With `COc1cccc(OCCOc2ccc(/C=C3\C(=N)N4N=C(S(C)(=O)=O)SC4=NC3=O)cc2OC)c1`, the result was inactive.
On to `O=C(O)c1[nH]c2ccccc2c1C(c1cccc(O)c1)c1c(C(=O)O)[nH]c2ccccc12`, for which the result was inactive.
`O=C(O)/C(CC(=O)c1ccc(Cl)cc1)=N/Nc1ccc([N+](=O)[O-])cc1[N+](=O)[O-]`: the result was inactive.
With `Cc1ccc2nc(N3C(=O)C(O)=C(C(=O)c4ccco4)C3c3cccc(O)c3)sc2c1` (centres undefined) the entry was “inactive”.
The entry for `O=C(Nc1ccc(C(=O)O)cc1)/C(=C\C=C\c1ccccc1)NC(=O)c1cccc(Br)c1` is “inactive”.
With `O=C(CN1C(=O)/C(=C2\SC(=S)N(CCS(=O)(=O)O)C2=O)c2ccccc21)Nc1cccc(Br)c1` the entry was “inactive”; with `CCCCCOc1ccc(C2C(C(=O)c3ccc(C)o3)=C(O)C(=O)N2c2cc(C)on2)cc1` (centres undefined), “inactive”; with `Cc1cc(C)cc(-n2cccc2/C=C2/C(=N)N3C(=NC2=O)SN=C3S(C)(=O)=O)c1`, “inactive”.
Consider `O=C(O)c1ccccc1NS(=O)(=O)c1ccc(NNC(=S)Nc2ccc(OC(F)F)cc2)c([N+](=O)[O-])c1`, for which the outcome was inactive.
With `Nc1c(S(=O)(=O)O)cc(NC(=O)c2ccccc2)c2c1C(=O)c1ccccc1C2=O` the entry was “inactive”; with `O=C(O)c1ccc(N/N=C/c2ccc(-c3cccc(Cl)c3)o2)cc1`, “inactive”.
Turning to `Cc1ccc(S(=O)(=O)Oc2ccc(/C=C3\C(=N)N4N=C(S(C)(=O)=O)SC4=NC3=O)cc2)cc1`, the result was inactive.
On to `O=C(O)CN1C(=O)/C(=C\c2cccc(OCc3ccc(Cl)cc3)c2)SC1=S`, for which the outcome was inactive.
With `O=[N+]([O-])c1cc(Cl)cc(/C=N/NC(=S)Nc2ccc(S(=O)(=O)N3CCOCC3)cc2)c1O` the entry was “inactive”.
Consider `Cc1cc(N2C(=O)C(O)=C(C(=O)c3cc4ccccc4o3)C2c2ccc(Cl)cc2)no1` (centres undefined), for which the outcome was inactive.
With `O=C(COc1ccc2ccccc2c1)Nc1cccc(C(=O)Nc2ccccc2C(=O)O)c1`, the result was inactive.
